Source: the supplement of paper PMC11732987, “Enantioselective OTUD7B fragment discovery through chemoproteomics screening and high-throughput optimisation” (Communications Chemistry, 2025)

How the values were obtained:
Assay in all cases: log2 ratio of Biotin-Ahx-Ub-VS probe labelling (fragment/DMSO); higher = less target engagement (more negative = stronger competition), active = hit call of the paper (q ≤ 0.05, log2 ratio ≤ -1)
Details in all cases: compound concentration: 200 uM; treatment time: 3 h
[1] = target: USP34 (UniProt Q70CQ2)
Summary of the method: (§1)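 Each value is an average log2 ratio of fragment to vehicle, tested by unpaired t-test. The underlying Spectronaut label-free quantities were global-median-normalised, and only proteins with ≥2 unique peptides were included. Triplicate HEK293T lysate samples (495 µg) were exposed to fragment at 200 µM or vehicle for 3 h, then to Biotin-Ahx-Ub-VS at 0.5 µM final for 1 h, before NeutrAvidin enrichment of labelled DUBs, LysC and trypsin digestion, and diaPASEF LC-MS/MS.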

[2] = target: T1, USP36 (UniProt Q9P275)
T1 sequence (whole entry): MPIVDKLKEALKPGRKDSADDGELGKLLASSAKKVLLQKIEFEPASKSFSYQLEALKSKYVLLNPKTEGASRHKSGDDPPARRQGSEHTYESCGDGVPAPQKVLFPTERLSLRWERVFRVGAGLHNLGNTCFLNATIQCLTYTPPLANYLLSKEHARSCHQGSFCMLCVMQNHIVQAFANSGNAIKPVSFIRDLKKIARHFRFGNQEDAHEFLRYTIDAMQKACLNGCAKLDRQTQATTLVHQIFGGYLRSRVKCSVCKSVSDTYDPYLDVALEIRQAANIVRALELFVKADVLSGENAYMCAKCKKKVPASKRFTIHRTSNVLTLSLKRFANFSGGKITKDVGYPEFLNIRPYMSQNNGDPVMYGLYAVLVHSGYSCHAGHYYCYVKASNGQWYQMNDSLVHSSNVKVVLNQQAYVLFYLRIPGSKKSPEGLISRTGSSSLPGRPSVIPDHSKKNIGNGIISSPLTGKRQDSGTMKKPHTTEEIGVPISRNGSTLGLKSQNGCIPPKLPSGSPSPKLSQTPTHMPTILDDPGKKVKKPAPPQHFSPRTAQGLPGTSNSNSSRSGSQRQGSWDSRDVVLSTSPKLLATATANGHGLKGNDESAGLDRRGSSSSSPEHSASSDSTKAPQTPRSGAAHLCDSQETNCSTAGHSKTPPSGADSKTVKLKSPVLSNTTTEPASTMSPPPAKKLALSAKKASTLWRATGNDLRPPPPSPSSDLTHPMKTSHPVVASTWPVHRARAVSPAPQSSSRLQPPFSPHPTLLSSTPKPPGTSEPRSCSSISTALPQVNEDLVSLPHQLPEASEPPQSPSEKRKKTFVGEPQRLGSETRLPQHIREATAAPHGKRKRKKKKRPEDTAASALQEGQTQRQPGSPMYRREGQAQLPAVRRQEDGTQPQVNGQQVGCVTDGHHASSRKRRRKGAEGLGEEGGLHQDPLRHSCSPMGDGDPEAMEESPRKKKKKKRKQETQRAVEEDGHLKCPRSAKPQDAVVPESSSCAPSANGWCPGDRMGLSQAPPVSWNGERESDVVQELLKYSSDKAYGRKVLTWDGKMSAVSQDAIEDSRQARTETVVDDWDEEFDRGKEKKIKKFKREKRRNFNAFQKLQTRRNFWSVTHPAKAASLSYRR
Summary of the method: as §1

[3] = target: T2, USP38 (UniProt Q8NB14)
T2 sequence (whole entry): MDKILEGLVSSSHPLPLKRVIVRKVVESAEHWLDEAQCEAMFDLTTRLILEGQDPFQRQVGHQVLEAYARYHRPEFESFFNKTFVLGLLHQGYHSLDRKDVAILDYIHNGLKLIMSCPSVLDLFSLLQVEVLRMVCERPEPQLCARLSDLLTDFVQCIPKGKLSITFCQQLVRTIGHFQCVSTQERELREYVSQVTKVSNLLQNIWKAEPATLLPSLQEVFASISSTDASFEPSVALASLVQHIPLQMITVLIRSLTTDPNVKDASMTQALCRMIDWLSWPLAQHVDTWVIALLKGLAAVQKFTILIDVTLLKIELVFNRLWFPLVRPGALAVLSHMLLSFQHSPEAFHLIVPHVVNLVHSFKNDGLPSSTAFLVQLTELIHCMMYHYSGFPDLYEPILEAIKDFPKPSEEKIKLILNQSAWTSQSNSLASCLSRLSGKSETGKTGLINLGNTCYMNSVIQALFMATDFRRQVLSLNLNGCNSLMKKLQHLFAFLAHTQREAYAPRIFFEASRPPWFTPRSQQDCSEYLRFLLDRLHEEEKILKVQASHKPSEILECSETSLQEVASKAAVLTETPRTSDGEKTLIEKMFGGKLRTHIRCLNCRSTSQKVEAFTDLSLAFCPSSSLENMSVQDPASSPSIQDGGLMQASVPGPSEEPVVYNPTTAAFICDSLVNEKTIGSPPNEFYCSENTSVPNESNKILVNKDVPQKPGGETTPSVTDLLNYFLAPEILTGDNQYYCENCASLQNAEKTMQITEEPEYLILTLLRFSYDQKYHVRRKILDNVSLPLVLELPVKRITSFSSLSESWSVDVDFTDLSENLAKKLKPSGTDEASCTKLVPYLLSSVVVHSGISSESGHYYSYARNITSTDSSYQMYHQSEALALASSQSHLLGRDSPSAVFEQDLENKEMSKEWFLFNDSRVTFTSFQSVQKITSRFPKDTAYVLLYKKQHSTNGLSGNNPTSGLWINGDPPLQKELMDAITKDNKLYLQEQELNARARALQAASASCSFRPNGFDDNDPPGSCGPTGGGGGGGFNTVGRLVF
Summary of the method: as §1

[4] = target: T3, USP39 (UniProt Q53GS9)
T3 sequence (whole entry): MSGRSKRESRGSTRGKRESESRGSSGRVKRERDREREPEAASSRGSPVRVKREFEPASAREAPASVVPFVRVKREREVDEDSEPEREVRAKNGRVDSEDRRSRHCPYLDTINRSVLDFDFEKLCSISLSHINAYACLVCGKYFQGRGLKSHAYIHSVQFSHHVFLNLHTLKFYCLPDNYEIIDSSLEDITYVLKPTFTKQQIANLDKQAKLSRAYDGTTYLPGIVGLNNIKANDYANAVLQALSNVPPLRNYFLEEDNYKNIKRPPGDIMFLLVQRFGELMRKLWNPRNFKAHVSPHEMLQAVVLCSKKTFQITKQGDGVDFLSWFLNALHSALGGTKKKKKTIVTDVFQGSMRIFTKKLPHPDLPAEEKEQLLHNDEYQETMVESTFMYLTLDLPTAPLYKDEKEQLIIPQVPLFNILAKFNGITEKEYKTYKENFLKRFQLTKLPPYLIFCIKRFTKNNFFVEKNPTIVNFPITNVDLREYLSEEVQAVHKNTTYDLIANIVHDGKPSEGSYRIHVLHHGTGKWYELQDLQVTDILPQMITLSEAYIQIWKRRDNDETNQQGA
Summary of the method: as §1

[5] = target: T4, USP4 (UniProt Q13107)
T4 sequence (whole entry): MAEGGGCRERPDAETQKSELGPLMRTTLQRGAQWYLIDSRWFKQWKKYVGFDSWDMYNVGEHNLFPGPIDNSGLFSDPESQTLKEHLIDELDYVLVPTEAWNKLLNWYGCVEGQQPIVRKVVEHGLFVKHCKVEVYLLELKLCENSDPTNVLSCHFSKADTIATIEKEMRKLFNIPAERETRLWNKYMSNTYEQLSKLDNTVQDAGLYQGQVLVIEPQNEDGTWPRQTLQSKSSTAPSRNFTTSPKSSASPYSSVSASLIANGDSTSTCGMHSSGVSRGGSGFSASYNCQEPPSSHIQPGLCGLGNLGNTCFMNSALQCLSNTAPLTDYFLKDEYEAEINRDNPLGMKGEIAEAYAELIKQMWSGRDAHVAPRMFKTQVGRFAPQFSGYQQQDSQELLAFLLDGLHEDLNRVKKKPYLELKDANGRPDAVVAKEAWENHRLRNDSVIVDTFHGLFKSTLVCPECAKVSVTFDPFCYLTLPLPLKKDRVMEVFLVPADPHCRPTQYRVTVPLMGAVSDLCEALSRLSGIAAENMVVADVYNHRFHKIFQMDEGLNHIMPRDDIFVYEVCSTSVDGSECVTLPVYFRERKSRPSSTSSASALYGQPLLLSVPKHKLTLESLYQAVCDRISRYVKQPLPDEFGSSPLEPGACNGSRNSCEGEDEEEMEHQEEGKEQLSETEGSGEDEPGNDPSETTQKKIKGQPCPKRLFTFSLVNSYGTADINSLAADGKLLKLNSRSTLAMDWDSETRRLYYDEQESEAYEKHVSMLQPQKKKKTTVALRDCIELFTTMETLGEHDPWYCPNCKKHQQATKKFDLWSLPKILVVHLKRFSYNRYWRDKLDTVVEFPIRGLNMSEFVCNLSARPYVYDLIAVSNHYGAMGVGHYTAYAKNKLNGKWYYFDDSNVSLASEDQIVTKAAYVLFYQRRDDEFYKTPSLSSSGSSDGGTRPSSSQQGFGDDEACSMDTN
Summary of the method: as §1

Measured: log2 ratio of Biotin-Ahx-Ub-VS probe labelling

USP34, sequence (Q70CQ2 whole entry, the tested form may be a part): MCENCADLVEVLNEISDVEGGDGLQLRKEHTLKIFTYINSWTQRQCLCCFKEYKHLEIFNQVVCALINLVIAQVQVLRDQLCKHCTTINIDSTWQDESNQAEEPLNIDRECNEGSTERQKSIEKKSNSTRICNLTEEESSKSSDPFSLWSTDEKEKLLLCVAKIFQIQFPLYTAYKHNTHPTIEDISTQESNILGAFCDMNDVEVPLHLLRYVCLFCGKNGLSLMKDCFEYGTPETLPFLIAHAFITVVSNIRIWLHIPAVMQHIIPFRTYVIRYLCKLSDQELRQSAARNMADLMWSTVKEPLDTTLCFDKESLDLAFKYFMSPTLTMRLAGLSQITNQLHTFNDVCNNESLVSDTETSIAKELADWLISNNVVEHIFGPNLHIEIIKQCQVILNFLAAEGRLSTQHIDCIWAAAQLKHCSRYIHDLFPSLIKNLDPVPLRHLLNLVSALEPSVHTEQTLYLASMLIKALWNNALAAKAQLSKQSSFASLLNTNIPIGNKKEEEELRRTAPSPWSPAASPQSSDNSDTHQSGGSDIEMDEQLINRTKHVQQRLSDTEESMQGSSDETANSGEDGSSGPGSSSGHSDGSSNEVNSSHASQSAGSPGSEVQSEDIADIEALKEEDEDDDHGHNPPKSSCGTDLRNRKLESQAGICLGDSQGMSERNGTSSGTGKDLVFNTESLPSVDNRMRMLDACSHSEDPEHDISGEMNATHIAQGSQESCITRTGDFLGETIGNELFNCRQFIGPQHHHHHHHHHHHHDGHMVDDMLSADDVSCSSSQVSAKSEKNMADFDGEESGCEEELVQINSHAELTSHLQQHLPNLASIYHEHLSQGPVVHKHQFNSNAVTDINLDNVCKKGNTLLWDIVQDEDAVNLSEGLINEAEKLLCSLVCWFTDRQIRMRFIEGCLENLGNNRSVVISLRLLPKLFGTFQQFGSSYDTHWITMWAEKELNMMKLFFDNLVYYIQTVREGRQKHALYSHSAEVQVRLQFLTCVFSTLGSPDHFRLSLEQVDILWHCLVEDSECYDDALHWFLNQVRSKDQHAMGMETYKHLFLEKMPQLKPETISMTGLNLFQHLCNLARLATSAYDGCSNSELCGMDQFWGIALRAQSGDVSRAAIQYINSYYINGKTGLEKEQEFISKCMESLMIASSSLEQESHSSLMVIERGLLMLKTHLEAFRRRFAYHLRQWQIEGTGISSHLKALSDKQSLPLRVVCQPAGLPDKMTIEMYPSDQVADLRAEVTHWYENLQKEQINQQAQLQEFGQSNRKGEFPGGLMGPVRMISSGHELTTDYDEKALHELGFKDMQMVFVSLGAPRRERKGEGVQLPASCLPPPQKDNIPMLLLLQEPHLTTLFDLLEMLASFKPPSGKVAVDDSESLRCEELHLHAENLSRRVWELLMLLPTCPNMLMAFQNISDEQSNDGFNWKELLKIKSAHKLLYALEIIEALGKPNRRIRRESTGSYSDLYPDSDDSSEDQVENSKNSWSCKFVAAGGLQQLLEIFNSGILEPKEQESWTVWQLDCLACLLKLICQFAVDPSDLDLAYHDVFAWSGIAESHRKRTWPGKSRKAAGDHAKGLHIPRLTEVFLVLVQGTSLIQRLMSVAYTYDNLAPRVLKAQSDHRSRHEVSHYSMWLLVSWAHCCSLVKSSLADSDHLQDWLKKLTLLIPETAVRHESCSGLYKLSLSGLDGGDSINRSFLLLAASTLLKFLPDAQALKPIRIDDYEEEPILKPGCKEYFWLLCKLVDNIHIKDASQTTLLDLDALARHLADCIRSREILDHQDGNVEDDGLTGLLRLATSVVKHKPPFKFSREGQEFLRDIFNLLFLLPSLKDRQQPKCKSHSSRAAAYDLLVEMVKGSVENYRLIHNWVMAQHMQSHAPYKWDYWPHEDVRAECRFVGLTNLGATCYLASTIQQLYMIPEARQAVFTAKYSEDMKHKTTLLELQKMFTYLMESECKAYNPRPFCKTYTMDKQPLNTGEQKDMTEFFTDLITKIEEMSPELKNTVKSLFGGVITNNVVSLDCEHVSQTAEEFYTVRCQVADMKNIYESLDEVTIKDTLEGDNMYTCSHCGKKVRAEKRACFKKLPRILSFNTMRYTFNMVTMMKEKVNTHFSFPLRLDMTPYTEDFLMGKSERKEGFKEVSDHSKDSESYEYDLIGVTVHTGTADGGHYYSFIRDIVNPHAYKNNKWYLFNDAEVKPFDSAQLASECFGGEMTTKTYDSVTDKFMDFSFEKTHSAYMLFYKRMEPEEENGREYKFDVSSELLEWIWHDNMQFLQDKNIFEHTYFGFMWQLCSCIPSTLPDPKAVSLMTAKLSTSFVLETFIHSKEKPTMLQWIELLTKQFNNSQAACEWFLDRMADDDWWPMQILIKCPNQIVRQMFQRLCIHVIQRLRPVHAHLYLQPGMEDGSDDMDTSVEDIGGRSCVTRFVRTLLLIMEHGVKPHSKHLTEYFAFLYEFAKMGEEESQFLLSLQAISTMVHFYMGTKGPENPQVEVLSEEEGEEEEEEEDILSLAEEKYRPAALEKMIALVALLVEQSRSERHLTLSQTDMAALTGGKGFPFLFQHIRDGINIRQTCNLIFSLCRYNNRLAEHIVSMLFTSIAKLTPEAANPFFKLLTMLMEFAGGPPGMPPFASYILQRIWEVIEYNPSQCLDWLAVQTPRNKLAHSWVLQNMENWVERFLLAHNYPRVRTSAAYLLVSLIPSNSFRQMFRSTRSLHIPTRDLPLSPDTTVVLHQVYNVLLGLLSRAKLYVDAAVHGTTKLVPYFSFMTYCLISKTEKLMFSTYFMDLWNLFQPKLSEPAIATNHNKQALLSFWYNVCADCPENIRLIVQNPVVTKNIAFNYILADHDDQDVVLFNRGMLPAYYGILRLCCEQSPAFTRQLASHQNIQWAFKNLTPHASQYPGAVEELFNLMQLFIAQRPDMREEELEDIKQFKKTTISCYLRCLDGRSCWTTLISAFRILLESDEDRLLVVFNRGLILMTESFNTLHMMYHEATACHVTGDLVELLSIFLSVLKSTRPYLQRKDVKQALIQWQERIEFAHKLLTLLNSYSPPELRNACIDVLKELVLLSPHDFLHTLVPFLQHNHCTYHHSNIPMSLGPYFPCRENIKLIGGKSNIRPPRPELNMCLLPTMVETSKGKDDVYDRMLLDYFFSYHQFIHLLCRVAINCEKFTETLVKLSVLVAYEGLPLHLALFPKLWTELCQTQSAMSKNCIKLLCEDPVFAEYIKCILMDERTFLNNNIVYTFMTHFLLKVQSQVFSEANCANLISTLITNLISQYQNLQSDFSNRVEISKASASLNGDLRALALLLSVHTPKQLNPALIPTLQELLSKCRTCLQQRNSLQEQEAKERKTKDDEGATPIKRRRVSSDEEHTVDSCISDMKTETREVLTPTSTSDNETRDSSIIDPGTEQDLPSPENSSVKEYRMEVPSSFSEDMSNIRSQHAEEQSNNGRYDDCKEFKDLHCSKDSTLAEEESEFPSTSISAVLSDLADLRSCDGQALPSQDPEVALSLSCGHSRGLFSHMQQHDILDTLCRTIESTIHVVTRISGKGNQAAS

O=C(CCl)N[C@H]1CC[C@@H](CO)CC1
inactive: [1] -0.402 | [2] -0.283 | [3] -0.651 | [4] -0.098 | [5] -0.775
